Measured values reported in PubChem BioAssay AID686996 (Broad Institute, 2013).
About 1,900 (0.54%) of roughly 350,000 compounds were called active. For the sample, actives were picked, then their nearest neighbours and some compounds at random. Values without a mark were called inactive.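 How the source made its calls: active means mean inhibition across replicates at least about 35%, with every replicate also reaching that limit (limit read from the data); inconclusive means only one of the two criteria met; inactive means neither criterion met.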

What follows are compounds tested against Caspase-6 (Homo sapiens) (UniProt P55212) (assay: human caspase-6 inhibitors, primary screen, biochemical, VEID-R110 fluorescence, single point, set 2 (AID 686996;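 further: 0% = median of neutral control wells and 100% = no fluorescence left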)). Settings: purified caspase-6, Z-VEID-R110 cleavage fluorescence; at 12.5 µM; hits give high values.
Sequence of Caspase-6 (Homo sapiens) (P55212 24-179 limits assumed): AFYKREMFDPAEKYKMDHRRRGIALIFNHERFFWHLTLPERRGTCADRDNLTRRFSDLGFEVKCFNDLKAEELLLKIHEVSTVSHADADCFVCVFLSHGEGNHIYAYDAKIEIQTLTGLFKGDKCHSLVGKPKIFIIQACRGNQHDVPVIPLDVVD
Sequence of Caspase-6 (Homo sapiens) (P55212 194-293 limits assumed): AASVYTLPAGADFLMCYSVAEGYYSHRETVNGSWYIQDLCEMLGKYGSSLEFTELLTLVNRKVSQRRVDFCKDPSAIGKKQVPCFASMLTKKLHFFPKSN

SMILES	inhibition
CCOc1ccccc1NC(=O)Cc1cccs1	39.6% (active)
N#Cc1c(C(F)(F)F)cc(-c2ccc(Cl)cc2)nc1SCC(=O)O	-2.92%
COc1ccc(S(=O)(=O)N2CCC(C(=O)OCC(=O)c3ccccc3)CC2)cc1[N+](=O)[O-]	-8.89%
O=C(C[C@H]1CC[C@H]2[C@@H](COC[C@@H](O)CN2CC2CCOCC2)O1)NCc1ccc(Cl)cc1	-3.23%
CCOC(=O)c1ccc(NC(=O)c2c(NCc3ccccc3)[nH]c(=O)[nH]c2=O)cc1	0.97%
COc1ccccc1CNc1nc(Nc2ccccc2Cl)c2sccc2n1	-1.14%
CO[C@H]1CN(C)C(=O)c2cc(NC(=O)Nc3c(C)noc3C)ccc2OC[C@@H](C)N(CCC(F)(F)F)C[C@H]1C	-1.87%
CC=Cc1ccc2n(c1=O)C[C@@H]1[C@@H](CO)[C@H](C(=O)N[C@H](C)c3ccccc3)N(C(=O)c3cnccn3)[C@H]21 (mixture of isomers)	-3.98%
C[C@H](CO)N1C[C@H](C)[C@H](CN(C)Cc2cncnc2)Oc2cc(-c3ccccc3F)ccc2S1(=O)=O	-1.88%
COC(=O)C[C@@H]1CC[C@@H]2[C@@H](COc3ccc(NC(=O)C4CCOCC4)cc3C(=O)N2C)O1	-2.32%
COC(=O)c1cccc(N2C(=O)C3C4C=CC(CC4)C3C2=O)c1 (stereo not drawn)	3.07%
C[C@@H]1CCCCO[C@H](CN(C)S(=O)(=O)c2cccs2)[C@@H](C)CN([C@@H](C)CO)C(=O)c2cc(NC(=O)Nc3ccc4c(c3)OCO4)ccc2O1	0.247%
O=C(COC(=O)c1cnc(Cl)c(Cl)c1)NCc1ccco1	10.4%
CCC(=O)N1CCC2(CC1)CN(Cc1ccc(Cl)cc1)[C@@H](CO)c1[nH]c3cc(OC)ccc3c12	1.51%
Cc1ccccc1NC(=O)CSC(=O)c1ccccc1	1.82%
O=C(c1snnc1-c1ccccc1)N1CCOCC1	-0.096%
CCN1[C@@H]2Cn3c(ccc(C4=CCCCC4)c3=O)[C@H]1[C@@H](C(=O)N1CCCCC1)[C@@H]2CO	1.04%
C[C@@H](NC(=O)C[C@H]1CC[C@@H](NC(=O)Cc2ccccn2)[C@@H](CO)O1)c1ccccc1	-7.46%
COc1ccccc1-c1cccc(-c2nc(C(=O)N3CCN(C)CC3)cc3c2[C@H](CCO)N([S@@](=O)C(C)(C)C)C3)c1	-1.46%
O=c1nc(N/N=C/c2ccco2)cn[nH]1	55.7% (active)
O=C(c1cccc(F)c1)N1CC(=O)N2[C@H](C1)[C@@H](c1ccc(C#Cc3ccc(F)cc3)cc1)[C@@H]2CO	1.71%
O=C(Cc1ccccc1)N[C@H]1C=C[C@H](CC(=O)N2CCCCC2)O[C@@H]1CO	-1.28%
CC(C)c1nc(SCC(=O)Nc2cccc(C(=O)O)c2)c2c3c(sc2n1)CCCC3	9.4%
O=C(O)C(c1ccccc1)N1C(=O)/C(=C\c2ccc(-c3cccc(Cl)c3)o2)SC1=S (stereo not drawn)	89.6% (active)
O=C(O)c1ccc(NS(=O)(=O)c2cccc3nsnc23)cc1	4.06%

SMILES	inhibition
CNC(=O)COc1ccc(S(=O)(=O)Nc2ccccc2)cc1	0.091%
C[C@@H]1CN([C@H](C)CO)C(=O)c2cc(-c3cccc(C(=O)N(C)C)c3)cnc2O[C@H]1CN(C)S(=O)(=O)c1ccc(F)cc1	1.95%
CCCN1[C@H](C(=O)N2CCCCC2)[C@@H](CO)[C@@H]2Cn3c(ccc(-c4ccccc4F)c3=O)[C@@H]21	1.71%
CCCNC(=O)C[C@H]1C[C@@H]2c3cc(NS(=O)(=O)c4cccc(OC)c4)ccc3O[C@@H]2[C@@H](CO)O1	2.43%
COc1cc(/C=C/C(=O)OCC(=O)NC(=O)NCc2ccccc2)ccc1OCC#N	0.201%
O=C(C1CCC1)N1CC[C@@H]2[C@H]1c1cc(C#Cc3ccc(F)cc3)ccc1N[C@@H]2CO	1.04%
CC(=O)N1c2ccc(S(=O)(=O)N3CCC(C(=O)NCc4ccc(F)cc4)CC3)cc2CC1C (stereo not drawn)	22.3%
CCO[C@@H]1OC(C(=O)N2CCOCC2)=C[C@H](C)[C@H]1CCCO	-0.276%
C[C@H]1CN([C@@H](C)CO)C(=O)c2cc(-c3ccncc3)cnc2O[C@@H]1CN(C)C(=O)c1cccc(F)c1	1.35%
Cn1c2c(c(=O)n(C)c1=O)C(c1cccc(F)c1)C(C#N)=C(N)O2 (stereo not drawn)	1.86%
Cc1cc(/C=N/Nc2ccc([N+](=O)[O-])cn2)c(C)n1-c1cccc(C(=O)O)c1	40.7% (active)
COc1ccc(Cl)cc1NC(=O)CCS(=O)(=O)c1ccc(Br)cc1	87.9% (active)
CN1C(=O)c2cc(NC(=O)C3CC3)ccc2OC[C@@H]2O[C@@H](CC(=O)NCC3CCCCC3)CC[C@@H]21	-1.04%
CCC(=O)N(C)C[C@H]1Oc2ncc(C#Cc3cccnc3)cc2C(=O)N([C@H](C)CO)C[C@H]1C	2.38%
COc1ccc2c3c([nH]c2c1)[C@@H](CO)N(Cc1ccncc1)CC31CN(C(=O)CN(C)C)C1	-1.6%
O=C(C[C@H]1CC[C@H]2[C@@H](COC[C@H](O)CN2S(=O)(=O)c2cccc(F)c2)O1)NC1CCC1	0.605%
N#CC1=C(N)Oc2c(ccc3cccnc23)C1c1ccncc1 (stereo not drawn)	3.1%
COc1ccc(C#Cc2cccc(-c3nc(C(=O)O)cc4c3[C@@H](CCO)N(S(=O)C(C)(C)C)C4)c2)cc1OC (stereo partly drawn)	35.2% (active)
C[C@@H]1CN([C@H](C)CO)C(=O)Cc2cc(NC(=O)Cc3ccccc3)ccc2O[C@H]1CN(C)S(=O)(=O)c1cccs1	-1.84%
C[C@H]1CN([C@@H](C)CO)S(=O)(=O)c2ccc(C#Cc3ccccc3)cc2O[C@@H]1CN(C)C(=O)C1CC1	2.82%
CCC(=O)N(C)C[C@@H]1Oc2cc(C#CCN(C)C)ccc2S(=O)(=O)N([C@H](C)CO)C[C@H]1C	-0.78%
COc1ccc(S(=O)(=O)Nc2ccc3c(c2)CC(=O)N([C@@H](C)CO)C[C@@H](C)[C@@H](CN(C)C(=O)Nc2c(C)noc2C)O3)cc1	1.08%
COCCNC(=O)Nc1ccc2nc(-c3ccco3)c(-c3ccco3)nc2c1	79.9% (active)
Cc1noc(C)c1NC(=O)N(C)C[C@@H]1Oc2ccc(NS(C)(=O)=O)cc2C(=O)N([C@@H](C)CO)C[C@@H]1C	3.77%
Cc1ccc(S(=O)(=O)Nc2ccc3c(c2)C(=O)N([C@@H](C)CO)C[C@@H](C)[C@H](CN(C)Cc2ccc(Cl)c(Cl)c2)OCCCC[C@@H](C)O3)cc1	-0.785%

SMILES	inhibition
O=C(Nc1cccc(F)c1)c1coc(=O)c(Br)c1	51.7% (active)
CC=Cc1ccc2n(c1=O)C[C@@H]1[C@@H](CO)[C@H](C(=O)NCCc3ccccc3)N(C(C)=O)[C@H]21 (mixture of isomers)	61.2% (active)
Cc1ccc(S(=O)(=O)N[C@H](CO)C(C)C)cc1	1.4%
O=C(Nc1ccc2cn[nH]c2c1)c1ccc(S(=O)(=O)N2CCOCC2)cc1	0.612%
O=C1OC(/C=C/c2ccccc2)=NC/1=C/c1ccco1	38.7% (active)
CO[C@@H]1CN(C)C(=O)c2ccc(NS(=O)(=O)c3cccc(C)c3)cc2OC[C@@H](C)NC[C@H]1C	-0.731%
COc1ccc2nc(-c3ccccn3)ccc2c1	-1.05%
O=C(Nc1ccc(F)cc1)N[C@@H]1CC[C@H](CC(=O)N2CCCCC2)O[C@H]1CO	1.55%
CC(C)(C)S(=O)N1Cc2cc(C(=O)O)nc(-c3cccc(-c4cc5ccccc5o4)c3)c2[C@@H]1CCO (stereo partly drawn)	37.1% (active)
COc1ccc(S(=O)(=O)N(C)C[C@H]2Oc3c(NC(=O)CCCCCC(=O)Nc4ccccc4N)cccc3C(=O)N([C@H](C)CO)C[C@H]2C)cc1	-1.7%
C[C@H](CO)N1C[C@H](C)[C@@H](CN(C)C(=O)Nc2ccc3c(c2)OCO3)OCCCC[C@H](C)Oc2ccc(NS(=O)(=O)c3cn(C)cn3)cc2C1=O	-1.24%
O=S(=O)(Nc1ccccc1Cl)c1cccc2nsnc12	51.3% (active)
C[C@H](CO)N1C[C@H](C)[C@H](CN(C)C(=O)Nc2cccc(Cl)c2Cl)OCc2ccccc2-c2ccccc2C1=O	0.728%
COCC(=O)N1CC(=O)N2[C@H](CO)[C@@H](c3ccc(C#CC4CCCC4)cc3)[C@H]2C1	-0.852%
C[C@H](CO)N1C[C@H](C)[C@H](CN(C)C(=O)C2CCC2)Oc2ncc(C#CCc3ccccc3)cc2C1=O	-2.13%
CC(C)(C)[S@](=O)N1Cc2cc(C(=O)N3CCCCC3)nc(-c3cccc(-c4ccccc4F)c3)c2[C@@H]1CCO	-3.88%
O=C(C1CCCCC1)N1CC(=O)N2[C@H](CO)[C@@H](c3ccc(C#Cc4cccc(F)c4)cc3)[C@@H]2C1	-1.89%
COc1ccc2c3c([nH]c2c1)[C@H](CO)N(Cc1ccc(F)cc1)CC31CCN(Cc2ccccn2)CC1	-3.59%
COc1ccc(Cl)cc1NC(=O)CCS(=O)(=O)c1cc2c(cc1C)NC(=O)CO2	0.689%
COc1cc(NC(=O)COC(=O)c2ccc([N+](=O)[O-])s2)cc(OC)c1OC	87.1% (active)
COc1ccc(S(=O)(=O)N(CC(=O)N/N=C/c2ccc(C(=O)O)cc2)Cc2ccccc2)cc1OC	3.65%
COc1ccc(S(=O)(=O)Nc2ccc3c(c2)CC(=O)N([C@@H](C)CO)C[C@@H](C)[C@@H](CN(C)C)O3)cc1	2.95%
CC(C)n1ncc2c(C(=O)NCc3ccccc3CN(C)C)cc(C3CC3)nc21	-1.64%
